In PubChem BioAssay (NCI):
About 79,000 compounds went through this panel and 15% of them were active in at least one assay; those are over-represented in the sample as a whole. No stated cut-off is given here; in the data, active means growth inhibition above about 70%; inactive means the rest. Where a SMILES comes first, the peptide text is derived from it. [ ]: non-standard residue; d: D form. The star is where a group is joined. ξ: configuration not given here. Cbz = O=C(OCc1ccccc1)*; ξNva = CCCC(N)C(=O)O

Key:
[1] = NCI Yeast Anticancer Drug Screen. Data for the rad50 strain (AID 155);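 further: 0% = growth of vehicle-only cultures of the same strain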; conditions: S. cerevisiae rad50 strain growth inhibition; at 50.0 µM; stronger effect = higher value
Outline: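 Inhibition values express reduced yeast growth in compound-treated cultures relative to vehicle-treated controls.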

[2] = NCI Yeast Anticancer Drug Screen. Data for the mec2-1 strain (AID 157); conditions: S. cerevisiae mec2-1 strain, at 50.0 µM, stronger effect = higher value
Outline: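 mec2-1 yeast strain, carrying an alteration in DNA damage repair or cell cycle control, was exposed to compounds; growth inhibition was measured relative to vehicle-treated controls.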

[3] = NCI Yeast Anticancer Drug Screen. Data for the sgs1 mgt1 strain (AID 161);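 further: 0% = growth of cultures given vehicle only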; conditions: S. cerevisiae sgs1 mgt1 strain, at 50.0 µM, stronger effect = higher value
Outline: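 Growth of a repair-deficient yeast mutant was monitored after compound treatment and expressed as inhibition relative to vehicle-treated cultures.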

[4] = NCI Yeast Anticancer Drug Screen. Data for the cln2 rad14 strain (AID 165);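 further: 0% = growth equal to vehicle treated cultures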; conditions: S. cerevisiae cln2 rad14 strain, at 50.0 µM, stronger effect = higher value
Outline: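 Yeast carrying cln2 and rad14 alterations (cell cycle control and DNA damage repair) were exposed to compounds. Growth inhibition was measured against vehicle-treated controls.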

[5] = NCI Yeast Anticancer Drug Screen. Data for the bub3 strain (AID 167); conditions: S. cerevisiae bub3 mutant strain, at 50.0 µM, stronger effect = higher value
Outline: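 Steps: expose the mutant yeast strain to compound; grow alongside vehicle-treated cultures; measure growth; express inhibition against the vehicle cultures.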

[6] = NCI Yeast Anticancer Drug Screen. Data for the mlh1 rad18 strain (AID 175); conditions: S. cerevisiae mlh1 rad18 strain growth inhibition; at 50.0 µM; stronger effect = higher value
Outline: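 Growth inhibition of the yeast strain was measured after compound exposure and expressed relative to vehicle-treated controls. The strain carries defined defects in DNA damage repair.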

Measured: growth inhibition

NC(=O)CNCc1ccccc1
inactive: [1] 0.3% | [2] -3.75% | [3] 12.7% | [4] -52% | [5] 0.25% | [6] 4.25%

C=CCCNC(=S)S
inactive: [1] -1.15% | [2] 11.7% | [3] 6.1% | [4] -2.9% | [5] 4% | [6] -3.4%

O=Nc1ccc(O)cc1O
inactive: [1] 16.9% | [2] 2.5% | [3] 1.15% | [4] -38.6% | [5] 33.3% | [6] 19.1%

CCC(=O)Nc1cc(Cl)ccc1Cl
inactive: [1] 34.2% | [2] 11.8% | [3] 10.4% | [4] 10.2% | [5] -8.9% | [6] 11.2%

N#CC(C(=O)C(=O)Nc1cccc(C(F)(F)F)c1)c1cccc(Cl)c1 (configuration not stated)
inactive: [1] 19.1% | [2] 11.4% | [3] 14.8% | [4] 12.2% | [5] 19.6% | [6] 28.9%

Cn1c(=O)c2ncn(Cc3ccccc3)c2n(C)c1=O
inactive: [1] 1.8% | [2] 4.4% | [3] 0.85% | [4] 0.75% | [5] -7.75% | [6] 13.2%

c1ccc(-c2nc3ccccc3o2)cc1
inactive: [1] 31.3% | [2] 21.4% | [3] 26.9% | [4] 4.25% | [5] 27.4% | [6] 37.4%

Cc1cc(N2CCCCC2)nc(N2CCCCC2)c1C#N
inactive: [1] -4.2% | [2] -20.2% | [3] 27.7% | [4] 14.6% | [5] 35.9% | [6] 13.8%

O=c1[nH]nc(-c2ccc(Cl)cc2)[nH]1
inactive: [1] 9.35% | [2] -4.25% | [3] -3.85% | [4] -30.1% | [5] -5.8% | [6] -3.9%

O=C(/C=C/c1ccco1)N1CCN(Cc2ccccc2)CC1
inactive: [1] 3.7% | [2] 8.15% | [3] 23% | [4] 32.2% | [5] 53% | [6] 14.4%

CCCCCCC(=O)/C=C/c1ccccc1OC
inactive: [1] 9.15% | [2] -12.2% | [3] -3.55% | [4] -20.4% | [5] 2.3% | [6] -14.1%

CSc1nnc(SCc2nn3c(=O)cc(C)nc3s2)s1
inactive: [1] -7.9% | [2] -0.85% | [3] 0.4% | [4] 10% | [5] 5.55% | [6] 10.6%

Clc1ccnnc1Cl
inactive: [1] -17.7% | [2] -30.8% | [3] -43% | [4] 13.2% | [5] -37.5% | [6] -15.7%

Cc1cc(C)nc(C)c1.[Cl-].[Cl-].[Cl-].[Cl-].[Pt+2]
inactive: [1] 8.9% | [2] 9.25% | [3] -7.5% | [4] 7.4% | [5] 2.6% | [6] 7.1%

CCOC(=O)C(=CNC(=S)Nc1ccccc1)C(=O)OCC
inactive: [1] -24.9% | [2] -22.9% | [3] -23.8% | [4] -17.1% | [5] -13.7% | [6] 2.2%

CC(C)(C)Oc1cc(F)c(C(C)(C)C)cc1C(C)(C)C
inactive: [1] -4% | [2] -7.4% | [3] -2.4% | [4] 8.75% | [5] 0.05% | [6] 10.7%

O=C(NCCN1CCCCC1)c1ccc(Br)cc1
inactive: [1] -15.2% | [2] -16.4% | [3] -12.6% | [4] -6% | [5] -18.9% | [6] -47.1%

C=CC(C)c1cccc(C=O)c1O (configuration not stated)
inactive: [1] 0.3% | [2] -7.3% | [3] -0.3% | [4] -32% | [5] 17.8% | [6] 15.2%

CC(C)(C)c1cc(C(=S)N2CCN(C(=S)c3cc(C(C)(C)C)c(O)c(C(C)(C)C)c3)CC2)cc(C(C)(C)C)c1O
inactive: [1] 4.05% | [2] -10.7% | [3] -10.9% | [4] -48.5% | [5] 2.45% | [6] -16.9%

CC(=O)OC1CCC2(C)C(CCC3C2CCC2(C)C(c4cccc(=O)o4)CCC32)C1 (configuration not stated)
inactive: [1] 22.5% | [2] 8.9% | [3] 11.4% | [4] 14.8% | [5] 0.35% | [6] 2.3%

CC(=O)OC(C(=O)Nc1ncccn1)c1ccccc1 (configuration not stated)
inactive: [1] -4.7% | [2] -2.8% | [3] -5.65% | [4] 11.4% | [5] 4.5% | [6] -10.9%

CCc1nc(-c2ccccc2)nc2c1nc(-c1ccc(C)cc1)n2Nc1ccccc1
inactive: [1] 0.85% | [2] 6.05% | [3] -2.95% | [4] -0.25% | [5] -4.45% | [6] 20.9%

CC(=O)Nc1cccc(Cl)c1
inactive: [1] -2.25% | [2] -24.5% | [3] -0.2% | [4] -4.8% | [5] -1.45% | [6] 6.5%

Cc1cc([N+](=O)[O-])ccc1Sc1c2ccccc2nc2ccccc12
inactive: [1] -63.5% | [2] -16.2% | [3] -13.8% | [4] 11.3% | [5] -17.5% | [6] -18.9%

OCC(O)C(O)C(O)C(O)CNC(CO)(CO)CO (configuration not stated)
inactive: [1] 9.9% | [2] 13.3% | [3] 18.6% | [4] -1.45% | [5] 16.6% | [6] 27.5%

N#CCC(=O)N/N=C/c1ccccc1
inactive: [1] 8.3% | [2] -27.1% | [3] 0.55% | [4] 9.95% | [5] -5.85% | [6] 9.4%

CCN(CC)CCC1CCCCN1CC(=O)N1c2cc(Cl)ccc2NC(=O)CC1C (configuration not stated)
inactive: [1] 24.9% | [2] 0.8% | [3] 15.1% | [4] -6.45% | [5] 1.3% | [6] 20.6%

CCCCCCCCCCS(=O)(=O)CC(=O)O
inactive: [1] 3.8% | [2] -2.35% | [3] 14.7% | [4] -12.7% | [5] -8.3% | [6] -3.6%

O=C(O)c1cscc1-c1ccccc1
inactive: [1] 2.5% | [2] -0.05% | [3] -6.9% | [4] -19.9% | [5] -12.1% | [6] 3.6%

CN1CC2(CO)C(c3ccccn3)N(C)C(c3ccccn3)C(CO)(C1)C2O (configuration not stated)
inactive: [1] 2.5% | [2] 16.4% | [3] -10.7% | [4] -6.2% | [5] -0.6% | [6] 10.8%

Nc1ccn([C@@H](C=O)C[C@@H](C=O)CO)c(=O)n1
inactive: [1] -3.45% | [2] -0.85% | [3] 14.8% | [4] 19.3% | [5] 11.2% | [6] -45.6%

COc1ccc(-n2c(N)c(C#N)c(C#N)c2-c2ccco2)cc1
inactive: [1] 6.7% | [2] 9% | [3] -9.3% | [4] -20.1% | [5] -25.4% | [6] -39%

CCOC(=O)C1=C(C)N(Cc2ccccc2)C(C)=C(C(=O)OCC)C1c1ccccc1O
inactive: [1] 20.5% | [2] 28.2% | [3] 20.1% | [4] 17.6% | [5] 30.8% | [6] 18.6%

CCOC(=O)C1(c2ccccc2)CCNC(=O)CC1 (configuration not stated)
inactive: [1] 7.65% | [2] 8.2% | [3] 16.2% | [4] -14.1% | [5] 13.5% | [6] 8.6%

COc1ccccc1C1C(C(=O)Nc2ccccc2)=C(C)NC(C)=C1C(=O)Nc1ccccc1
inactive: [1] -3.2% | [2] -21.9% | [3] -36.2% | [4] 15.1% | [5] -3.85% | [6] -11.2%

CC1=C(C(=O)Nc2ccc([N+](=O)[O-])cc2)C(c2ccc3c(c2)OCO3)C(C(=O)Nc2ccc([N+](=O)[O-])cc2)=C(C)N1
inactive: [1] 8.65% | [2] 15.3% | [3] 21.6% | [4] 24.4% | [5] 10.2% | [6] 7.05%

CCCC(NC(=O)CNC(=O)OCc1ccccc1)C(=O)O (stereo not drawn) (Cbz-Gly-[ξNva]-OH)
inactive: [1] 31.6% | [2] 7% | [3] 2.35% | [4] 19.9% | [5] 5.45% | [6] 3.95%
